# Source: the supplement of paper PMC3334620
# Whole data set: some 33,000 sequences, median “E-score (-0.5 to 0.5)” near -0.04, cut for the highest 2% near 0.36. Shown is part of a subset that was picked to be rich in the highest values.
# Target: T1, Hmlalpha2 (UniProt P0CY09)
# T1 sequence: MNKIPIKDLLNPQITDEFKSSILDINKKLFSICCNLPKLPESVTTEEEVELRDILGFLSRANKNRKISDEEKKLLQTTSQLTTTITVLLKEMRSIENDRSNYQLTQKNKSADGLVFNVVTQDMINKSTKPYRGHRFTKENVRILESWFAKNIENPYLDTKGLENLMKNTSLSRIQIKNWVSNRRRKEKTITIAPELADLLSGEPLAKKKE
# Experiment: PBM E-score (8-mer binding enrichment) (E-score (-0.5 to 0.5)); higher = stronger / more preferred TF binding
# Settings: protein concentration: 200 nM; construct: GST-full length
# In short: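 For each ungapped eight-base word taken together with its reverse complement, the Universal PBM Analysis Suite assigned an E-score. Binding data came from GST-tagged yeast transcription factors, applied at about 100-200 nM, on universal all-10-mer Agilent arrays made double-stranded by primer extension. Fluorescent anti-GST marked bound protein, and scans were normalised with masliner.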
row,Sequence,PBM E-score
1,GCATGGTA,0.189
2,CGTATCCA,-0.0445
3,GAATTGAC,0.104
4,ATATACAC,0.422
5,CGAATATA,-0.00331
6,ACCTTGGC,-0.242
7,ACGTAACG,0.161
8,CTTTACCA,0.0599
9,ATCTCGGA,-0.115
10,CACTACAG,0.126
11,GCTCAGAA,-0.0102
12,AGTGTAAG,0.116
13,GATCTAAC,0.0316
14,AGTATTAA,0.249
15,GTACGTAA,0.34
16,CAAAACAG,0.124
17,CTACATAG,0.406
18,TCCGCGGA,-0.0621
19,ACGATGTC,0.0103
20,CCAACCCG,-0.242
21,ACCGTGTG,0.113
22,AGACGATC,-0.29

row,Sequence,PBM E-score
1,ACAAACAT,0.305
2,AAGGGCTC,-0.21
3,TGATCAAA,-0.137
4,ACCAATTA,0.195
5,AATTACTA,0.257
6,GAACAAGA,0.139
7,CATACCCG,-0.117
8,GTTATGTA,0.419
9,AGGTAAAT,0.24
10,ATAACATG,0.452
11,CCACGATC,0.172
12,TCTTAAGA,-0.132
13,GTGTCAAC,0.305
14,ATGGTGAA,-0.0612
15,AGGAGAGG,-0.277
16,GGGTAAAA,0.185
17,CCCGTGTA,0.451
18,GCTGTATA,0.153
19,ATGGTCGA,-0.0159
20,ATGTAAAC,0.483
21,GCTAAGGA,-0.195
22,CATACGCG,0.177

row,Sequence,PBM E-score
1,ATGTAGGA,0.236
2,GATGTGTA,0.38
3,CGTGTAGC,0.344
4,GCTTTACC,0.21
5,ACGTCCCT,0.163
6,CTCCCTCC,-0.389
7,GTATGTAA,0.477
8,AATGCAGT,-0.00748
9,AAATCTTC,0.0872
10,ACGCGTAC,0.345
11,ACGTATTG,0.292
12,CTGCGTAA,0.417
13,GTACATGA,0.426
14,ACATGGGA,0.33
15,AATATGTA,0.386
16,CACTCGCA,0.0187
17,ACACCGCG,0.15
18,TACATAAA,0.369
19,AAACTGGG,-0.278
20,TAATATTA,0.379
21,GCGCCAAC,-0.0446
22,AACACGTA,0.41

row,Sequence,PBM E-score
1,AACATGCT,0.396
2,ATGTGTAC,0.372
3,ACGTGTAT,0.402
4,ATCTGAGC,-0.0204
5,GAGGTCAA,-0.0488
6,TGAAGGAA,-0.0399
7,CGACCGAA,-0.0499
8,CGGTGCGC,-0.279
9,CACGCGTC,0.174
10,ATGCACAC,0.106
11,CTTAACAA,0.307
12,GGATTACA,0.444
13,CACATAAG,0.117
14,GATTTTGA,0.12
15,CGCTCTTA,0.0692
16,ATGTAGGC,0.169
17,GATGTTTA,0.223
18,GATTAAAC,0.155
19,ACACGGTG,0.392
20,AAGTGTAA,0.156
21,ATTCACAA,0.232
22,ACACCTAG,-0.163

row,Sequence,PBM E-score
1,CATAATAA,0.281
2,ATGTTACA,0.401
3,CCACATGG,-0.0738
4,GAGGCTAC,-0.193
5,TCGCTTAA,0.0673
6,GACTACTC,-0.0288
7,GGTTAAGA,0.148
8,ACAATACA,0.326
9,AGTATACA,0.322
10,CATACACG,0.398
11,ATATGTTA,0.384
12,ACACATAT,0.317
13,ATGTACGA,0.281
14,CACTAGGA,-0.225
15,CTTCGGCA,-0.198
16,CATACATC,0.253
17,AAATACAT,0.441
18,CCGCGTAC,0.266
19,GCTGCTTA,-0.0322
20,GAATACAC,0.451
21,GTGTGTAA,0.465
